SMILES strings stand for the structures. Values joined by “and” are separate entries in the source; they are usually repeats but may differ in a detail not shown here. Identical values can stand only once. This is part of a sample that, as a whole, favours compounds with a hit. Of some 83,000 tested, about 20% had one in any assay.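 Testing used 96-well plates and a 48-hour single-concentration exposure. Example: -40 means 40% of the starting cells died.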 Active and inactive are the calls of the source. The calls were made as follows: active = growth percent below 10; inactive = the rest.

For the assay, the system named is A549/ATCC NSCLC. As to the kind of experiment: NCI-60 one-dose screen, 48 h (100 = growth as untreated, 0 = no growth, -100 = all killed). To be noted: 10 µM unless noted.
As to `COc1ccc(/C(C#N)=C/c2ccccn2)cc1`, the growth was 101% (inactive) and 103% (inactive).
For the molecule `O=C1OC2(c3ccccc31)c1ccc(O)c(O)c1Oc1c2ccc(O)c1O`, the growth is 105% (inactive).
The value for `CC(=O)Nc1cccc2c1CCCC2` was 63.6% (inactive) and 88.1% (inactive); that for `CN(C)c1ccc2nc3ccc(N)cc3[n+](-c3ccccc3)c2c1` was 62.1% (inactive) and -27.6% (active); that for `CCN(CC)CCOc1ccc(/C=N/Nc2nc3c([nH]2)c(=O)n(C)c(=O)n3C)cc1` was 104% (inactive) and 110% (inactive).
In the case of `O=C1CCN(Cc2ccccc2)C(=S)N1`, the growth is 107% (inactive) and 105% (inactive).
Turning to `CC(C)Cc1ccc(C(C)C(=O)NCc2ccc(Cn3c(=O)sn(CCCI)c3=O)cc2)cc1` (stereo unspecified), the growth was 95.4% (inactive) and -54.7% (active).
As to `CCc1c(CC(=O)O)c2cc(C)ccc2n1Cc1ccc(Cl)cc1`, the growth is 89.1% (inactive) and 87.3% (inactive).
`CNC(=O)c1ccc(C)c(-n2c(C)cc(OCc3ccc(F)cc3F)c(Br)c2=O)c1`: the growth is 63.4% (inactive) and 63.2% (inactive).
In the case of `O=[N+]([O-])c1ccc(-n2[nH]nnc2=S)cc1`, the growth was 102% (inactive).
Regarding `COC(=O)/C=C/c1cc(O)c2c(c1)C(C(=O)OC)C(c1ccc(O)c(O)c1)O2` (stereo unspecified), the growth is 31.5% (inactive) and 20.3% (inactive).
The figure for `COC(=O)c1nc(N)nc(C(=O)OC)c1C(=O)c1ccc(OC)cc1` is 102% (inactive) and 53.6% (inactive); for `COc1cc2c(c(OC)c1OC)-c1ccc(OC)c(=O)cc1[C@@H](NC(C)=O)CC2` it is 12.3% (inactive) and 44.9% (inactive); for `CN1CCN(c2ccc3nc(-c4c(N)c5c(F)cccc5[nH]c4=O)[nH]c3c2)CC1` it is 12.9% (inactive) and 22.3% (inactive).
As to `NC(=S)NN=C1CCC(C2CCCCC2)CC1` (stereo unspecified), the growth was 94% (inactive) and 99.5% (inactive).
Take `c1ccc2cc(C[n+]3ccn(Cc4ccc5ccccc5n4)c3)ccc2c1`: the growth is 37.3% (inactive) and 59.3% (inactive).
Consider `CN(C)CCC(=O)c1ccc(Cl)cc1`, for which the growth is 109% (inactive) and 107% (inactive).
In the case of `Fc1ccccc1Nc1n[nH]c(=S)s1`, the growth is 101% (inactive).
As to `CCOc1ccc2cc(-c3nn(CC4CCN(C)CC4)c4ncnc(N)c34)ccc2c1`, the growth was 78.3% (inactive) and 60.1% (inactive).
As for `CC[N+](CC)(CC(=O)Nc1c(C)cccc1C)Cc1ccccc1`, the growth is 106% (inactive) and 98.5% (inactive).
As for `CC1=CCC2CC1C2(C)C` (stereo unspecified), the growth is 94.3% (inactive) and 83.6% (inactive).
In the case of `CC1(C)[C@@H](OC(=O)CCC(=O)O)CC[C@]2(C)[C@H]3C(=O)C=C4[C@@H]5C[C@@](C)(C(=O)O)CC[C@]5(C)CC[C@@]4(C)[C@]3(C)CC[C@@H]12`, the growth was 107% (inactive) and -28.4% (active).
For the molecule `CCC(O)c1ccccc1` (stereo unspecified), the growth was 104% (inactive) and 99.4% (inactive).
Consider `CN(Cc1ccccc1)Cc1ccccc1`, for which the growth was 96.7% (inactive).
As for `COc1ccc(-c2ncnc3c2ncn3C/C=C/CCl)cc1`, the growth was 81.2% (inactive) and 75% (inactive).
In the case of `NS(=O)(=O)c1cc2c(cc1Cl)NC(C(Cl)Cl)NS2(=O)=O` (stereo unspecified), the growth is 80.9% (inactive) and 106% (inactive).
With `O=Nc1ccc(O)cc1`, the growth is 99% (inactive) and 93.9% (inactive).
Take `COc1ccc2c(=O)cc(-c3ccccc3)[nH]c2c1`: the growth was 22.6% (inactive) and 13.9% (inactive).
Regarding `O=CC(O)C(O)C(O)CO` (stereo unspecified), the growth was 102% (inactive).
For `CN(C)c1ccc(/C=C(\C#N)c2ccccc2)cc1`, the growth was 24.3% (inactive) and 31.2% (inactive) and 24.9% (inactive).
As to `OCCN1CCN(CCO)CC1`, the growth is 89.5% (inactive) and 73% (inactive) and 115% (inactive).
As for `CC1=C[C@H]2c3c(c(O)c(O)c4oc5cc(O)cc(O)c5c(=O)c34)[C@H](c3cc(O)c(O)c4oc5cc(O)cc(O)c5c(=O)c34)[C@H]2C(C)(C)C1`, the growth was -10% (active) and -37.5% (active).
As to `CCOc1ccc2c(S(=O)(=O)O)cccc2c1[N+](=O)[O-]`, the growth was 97.2% (inactive) and 101% (inactive).
The value for `Nc1ccccc1Nc1ccccc1` was 79.2% (inactive); that for `Oc1ccccc1C=NCC1CCC(CN=Cc2ccccc2O)CC1` (stereo unspecified) was 92.2% (inactive); that for `Clc1ccc(NC(Nc2ccc(Cl)cc2)C(Cl)(Cl)Cl)cc1` was 80.9% (inactive) and 92.3% (inactive).

Values taken from PubChem BioAssay (NCI).
